Results reported in PubChem BioAssay (NCATS).
Active and inactive are the calls of the source. Calls come from the whole dose curve; as a rule, active = well fitted activation curve with a large enough effect; inconclusive = small, poorly fitted or top-dose-only effect; inactive = flat fitted curve, though single readings scatter.

Test: Confirmation and Secondary Assay for Modulators of Hemoglobin Beta Chain Splicing at IVS2 705 locus (AID 930)
Details: HeLa EGFP-705 splicing reporter, GFP fluorescence, 48 h; series mostly up to 46.1 µM
Summary of the method: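 HeLa cells stably carrying EGFP interrupted by mutant beta-globin IVS2-705 intron (CMV-driven) were seeded at 500 cells/well, treated next day with compound for 2 days at 37C; corrected splicing restores EGFP, read as total peak GFP intensity per well.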

| SMILES | outcome |
| --- | --- |
| OC(CCN1CCCC1)(c1ccccc1)C1CCCCC1 (centres undefined) | inactive |
| Cc1cc(O)cc(C)c1Cl | inactive |
| O=C(O)c1ccccc1C(=O)Nc1ccc(S(=O)(=O)Nc2nccs2)cc1 | inactive |
| CCCCC1(COC(=O)CCC(=O)O)C(=O)N(c2ccccc2)N(c2ccccc2)C1=O | inactive |
| COc1ccccc1OCC(O)CO (centres undefined) | inactive |
| Cc1cccc(Nc2ccccc2C(=O)O)c1C | inactive |
| NS(=O)(=O)c1cc(C2(O)NC(=O)c3ccccc32)ccc1Cl (centres undefined) | inactive |
| O=c1[nH]cnc2nc[nH]c12 | inactive |
| Cc1onc(-c2ccccc2)c1-c1ccc(S(N)(=O)=O)cc1 | inactive |
| C[N+]1(C)CCCC(OC(=O)C(O)(c2ccccc2)c2ccccc2)C1 (centres undefined) | inactive |
| CN1CCCN=C1COC(=O)C(O)(c1ccccc1)C1CCCCC1 (centres undefined) | inactive |
| Cn1c([N+](=O)[O-])cnc1COC(N)=O | inactive |
| Cc1ccsc1/C=C/C1=NCCCN1C | inactive |
| Cn1c(=O)c2c(ncn2CCO)n(C)c1=O | inactive |
| CC(C)=CCC/C(C)=C/CO | inactive |
| NC(N)=NS(=O)(=O)c1ccc(N)cc1 | inactive |
| O=C(O)c1cc(=O)c2ccccc2o1 | inactive |
| NC(=O)NC1NC(=O)NC1=O (centres undefined) | inactive |
| Cc1c(NC(C)C)c(=O)n(-c2ccccc2)n1C | inactive |
| Cc1c(NC(=O)c2cccnc2)c(=O)n(-c2ccccc2)n1C | inactive |
| O=C(Cn1ccnc1[N+](=O)[O-])NCCO | inactive |
| CC(=O)NCc1c(I)c(NC(C)=O)c(I)c(C(=O)O)c1I | inactive |
| CCCCCC(C)N (centres undefined) | inactive |
| CC1CCc2cc(F)cc3c(=O)c(C(=O)O)cn1c23 (centres undefined) | inactive |
